These results are taken from PubChem BioAssay AID588453 (National Center for Advancing Translational Sciences (NCATS), 2011).

Among all 390,000 compounds or so, about 4,000 (1%) were called active. About 4% were inconclusive and are not listed. This is one part of a sample in which actives are shown more often than they occur. The call rests on the fitted dose curve; in most records, active means well fitted inhibition curve with a large enough effect; inconclusive means small, poorly fitted or top-dose-only effect; inactive means no such curve, though single readings can be large or run the other way.
On the % scale 0 is the no-effect control and ±100 the full control effect; potency means the concentration at half of the fitted maximal effect.

Chain of Thioredoxin reductase 1, cytoplasmic (Rattus norvegicus) (O89049 whole entry, looked up): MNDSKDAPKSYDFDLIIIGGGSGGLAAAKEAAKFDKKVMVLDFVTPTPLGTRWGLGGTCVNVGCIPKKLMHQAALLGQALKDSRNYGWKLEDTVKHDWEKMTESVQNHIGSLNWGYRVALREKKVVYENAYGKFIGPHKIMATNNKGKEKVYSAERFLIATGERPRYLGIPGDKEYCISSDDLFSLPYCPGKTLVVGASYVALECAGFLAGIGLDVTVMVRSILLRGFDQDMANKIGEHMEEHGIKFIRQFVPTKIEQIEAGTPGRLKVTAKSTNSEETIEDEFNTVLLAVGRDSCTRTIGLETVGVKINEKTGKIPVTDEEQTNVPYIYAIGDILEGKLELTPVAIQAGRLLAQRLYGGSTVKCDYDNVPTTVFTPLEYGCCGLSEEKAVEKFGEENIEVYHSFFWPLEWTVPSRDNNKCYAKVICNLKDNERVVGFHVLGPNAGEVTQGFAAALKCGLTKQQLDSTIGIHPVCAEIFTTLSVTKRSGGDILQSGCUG

The experiment addresses Thioredoxin reductase 1, cytoplasmic (Rattus norvegicus) (UniProt O89049). Nature of the experiment: qHTS Assay for Inhibitors of Mammalian Selenoprotein Thioredoxin Reductase 1 (TrxR1): qHTS. Further: nearly all actives have a fitted effect of over 65% in size. As to conditions: recombinant rTrxR1, NADPH fluorescence consumption, selenite substrate; series mostly up to 114 µM; activity change, negative = inhibition: at the top concentration. From the text:
The selenoprotein thioredoxin reductase (TrxR; EC 1.8.1.9) is a FAD containing homodimeric pyridine nucleotide-disulfide oxidoreductase with many cellular roles. Together with NADPH and its prime substrate thioredoxin (Trx), the enzyme forms the core of the Trx system. The mammalian Trx system exerts a wide spectrum of functions including redox regulation, antioxidant defense, regulation of transcription factors as well as support of cell growth and replication. Many of these functions involve the reduction of Trx, which may subsequently reduce a number of different substrates including ribonucleotide reductase, peroxiredoxins or NFkB. Mammalian TrxR itself also has a broad substrate specificity, reducing both protein and non-protein substrates, including low molecular weight compounds such as dehydroascorbate, lipoic acid, ubiquinone, and juglone. In addition, several drugs in clinical use for anticancer treatment are indeed known to target TrxR1.
This BioAssay is a validation of an NADPH fluorescence-based, dual-purpose qHTS rTrxR1 assay designed to find potential inhibitors and substrates of rTrxR1. For this particular BioAssay, actives are potential inhibitors. See related BioAssay for substrate data deposition.
NIH Molecular Libraries Probe Production Network [MLPCN]
NIH Chemical Genomics Center [NCGC]
Assay Provider: Elias Arner, Karolinska Institute
Assay protocol: 2 uL of reagents (buffer in column 4 as negative control and 90 nM rTrxR1 in columns 1-3 and 5-48) were dispensed into Greiner black solid-bottom 1,536-well assay plates, followed by 1 uL of NADPH (400 uM final concentration) to each well. The plates were centrifuged at 1000 rpm for 15 seconds and subsequently incubated for 5 min at room temperature (~22 deg C) to allow for rTrxR1 reduction. Compounds (23 nL) were then transferred via Kalypsys pin tool equipped with 1536-pin array (10 nL slotted pins, V&P Scientific, San Diego, CA). In addition, a duplicate 2-fold serial dilution of the control compounds auranofin, a known gold-based TrxR1 inhibitor, and juglone (5-hydroxy-1,4-naphthoquinone), a natural TrxR1 substrate, were pin-transferred to columns 2 and 3, respectively. After incubation for 15 min at room temperature (~22 deg C), 1 uL of selenite (400 uM final concentration) were dispensed to each well. The plate was immediately transferred to a ViewLux high-throughput CCD imager (PerkinElmer), wherein kinetic measurements of NADPH fluorescence (Ex 340 nm, Em 450 nm) were acquired (8 minute kinetic read, see Table 1). Read 1 was utilized to assess the capacity of a compound to serve as an rTrxR1 substrate, i.e. a decrease in NADPH fluorescence compared to the no-compound background is an indication of a substrate behavior for that particular compound. For inhibitory activity of a compound, delta values, computed as the difference in fluorescence intensity between the first and last reads of an 8-minute time kinetic window, were used. All reagents were diluted in an assay buffer consisting of 50 mM Tris-HCl, pH 7.5, 2 mM EDTA, and 0.01% Tween-20.
Throughout the screen, reagent bottle and all liquid lines were made light-tight to minimize reagent degradation. All screening operations were performed on a fully integrated robotic system (Kalypsys, San Diego, CA) containing one RX-130 and two RX-90 anthropomorphic robotic arms (Staubli, Duncan, SC). Library plates were screened starting from the lowest and proceeding to the highest concentration, and a 'double-pinning' step of the highest concentration was required to access higher concentrations of compounds. Vehicle-only plates, with DMSO being pin-transferred to the columns 5-48, were inserted uniformly at the beginning and the end of each library in order to monitor and record any shifts in the background, which can be affected by reagent dispensers or loss in enzyme activity over time. […]
As for `O=C1CC(=O)N(Cc2ccccc2)C(=O)N1CCCCCCN1C(=O)CC(=O)N(Cc2ccccc2)C1=O`, the Potency was 2.82 µM (active).

For `COC(=O)C1=C(c2cc3ccccc3s2)C[C@@H]2CC[C@H]1N2C(=O)NCCO`, the “activity change, negative = inhibition” value is 2.91% [at 57.1 µM] (inactive).

Turning to `COc1ccc(NC(=O)N2CCC3(CC2)OCCO3)c(OC)c1`, the “activity change, negative = inhibition” value is 11.5% (inactive). Take `CCOC(=O)c1ncn2c1[C@@H]1CCCN1C(=O)c1cc(OC)ccc1-2`: the Potency entry is “inactive”.

Turning to `O=c1[nH]c(O)c(C=Nc2cc(F)cc(F)c2)c(=O)[nH]1`, the “activity change, negative = inhibition” value is 5.27% (inactive). Take `Cc1ccc(Cn2c(C)c3cnn(CC(=O)N4CCC5(CC4)OCCO5)c(=O)c3c2C)cc1`: the “activity change, negative = inhibition” value was -10.4% (inactive).

`CCC(=NCc1ccco1)c1c(O)n(Cc2ccccc2)c(=O)[nH]c1=O`: the Potency is 14.1 µM (active). Regarding `COc1ccc(OC)c(NC(=O)Cn2c(=O)oc3ccccc32)c1`, the “activity change, negative = inhibition” value was 25.1% (inactive). `COc1cc([C@@H]2c3cc4c(cc3[C@H](OC(C)=O)[C@H]3COC(=O)[C@H]23)OCO4)cc(OC)c1OC`: the “activity change, negative = inhibition” value was -1.87% (inactive). Still for that read-out and setting: to `O=C(CN1CCCC1=O)NCCc1ccccc1` belongs 14.9% (inactive).

Regarding `COc1cc(Cl)ccc1Nc1ncc(C(=O)N2CCN(c3ccccc3OC)CC2)c2ccccc12`, the “activity change, negative = inhibition” value is 107% (inactive).

For `COCc1cc(OC(=O)N(C)C)nc(-c2ccc(C)c(Cl)c2)n1`, the “activity change, negative = inhibition” value was -11.1% (inactive). Still for that read-out and setting: to `CCN(CC)CCOC(=O)c1cc2cc(COC)ccc2o1` belongs 14.1% [at 57.1 µM] (inactive); to `CCC(C)n1c(O)c(/C=N/Nc2nc3c(c(=O)n(C)c(=O)n3C)n2C)c(=O)[nH]c1=S` (centres undefined), 12% [at 11.4 µM] (inactive). Turning to `CC(C)c1c(CN(C)C(C)Cc2ccccc2)n(C)n(-c2ccccc2)c1=O` (centres undefined), the “activity change, negative = inhibition” value was -6.1% (inactive). In the case of `C=CCN(CC=C)C(=O)Nc1ccc(OCC)cc1`, the “activity change, negative = inhibition” value is 11.4% [at 57.1 µM] (inactive). `COc1ccccc1N=Nc1c(O)[nH]c(=S)[nH]c1=O`: the “activity change, negative = inhibition” value was -6.81% [at 57.1 µM] (inactive). Turning to `C[N+]1(C)CCOC(O)(c2ccc(-c3ccc(C4(O)C[N+](C)(C)CCO4)cc3)cc2)C1` (centres undefined), the Potency result was “inactive”. In the case of `Cc1ncsc1CCCl`, the activity change, negative = inhibition is -10.7% [at 57.1 µM] (inactive).

Turning to `CC1CCC(N(C)C2CCN(C)CC2)CC1` (centres undefined), the “activity change, negative = inhibition” value is -4.72% (inactive). With `O=C(Cn1c(=O)n(CC2CS2)c2ccccc21)N1CCCCC1` (centres undefined), the “activity change, negative = inhibition” value is 10.1% [at 57.1 µM] (inactive).

With `C[C@@H]1C[C@@H]2O[C@H]2/C=C\C=C\C(=O)Cc2c(Cl)c(O)cc(O)c2C(=O)O1`, the Potency is 12.6 µM (active).

On to `Cc1cccc(Cn2cccc(C(=O)Nc3ccc4c(c3)OCCO4)c2=O)c1`, for which the “activity change, negative = inhibition” value was 8.05% [at 57.1 µM] (inactive). On to `O=C1NC(=O)N(c2ccccc2)C(=O)/C1=C/c1ccc([N+](=O)[O-])s1`, for which the Potency is 22.4 µM (active). As for `CCCCCCN=C(CC)c1c(O)n(CCCC)c(=O)[nH]c1=O`, the “activity change, negative = inhibition” value is 4.26% [at 57.1 µM] (inactive). For `CCOc1ccc(C2SCC(=O)Nc3c2c(C)nn3C2CCOC(C)(C)C2)cc1` (centres undefined), the “activity change, negative = inhibition” value was -18% (inactive). Take `O=c1c2ccccc2nc(/C=C/c2ccco2)n1-c1ccccc1O`: the Potency is 15.8 µM (active). Consider `O=C(COC(=O)Cc1ccccc1)Nc1ccc(F)cc1`, for which the “activity change, negative = inhibition” value was 18.2% (inactive). With `O=[N+]([O-])c1ccc(Cl)c(Cl)c1`, the “activity change, negative = inhibition” value was 6.58% (inactive). With `Cn1cc(/C=C/c2nc3ccccc3c(=O)n2-c2ccccc2)c2ccccc21`, the “activity change, negative = inhibition” value is -11.5% (inactive).

In the case of `CCOc1ccc(CN(CCCl)CCCl)cc1C(=O)OC`, the Potency was 15.8 µM (active).

As for `COC(=O)C1=C(c2ccc(C(C)=O)cc2)C[C@@H]2CC[C@H]1N2C(=O)NCCNC(C)=O`, the activity change, negative = inhibition was 17.4% [at 57.1 µM] (inactive). The same measure, in the same setting: to `CCCCn1c(O)c(C(CC)=NCc2ccco2)c(=O)[nH]c1=O` belongs -10.3% (inactive).

With `Cc1ccc2c(c1)=C/C(=C\c1c(O)[nH]c(=O)[nH]c1=O)C(=O)N=2`, the Potency is 10 µM (active). With `CC[C@H]1CC2CN3CCc4c([nH]c5ccccc45)C(C(=O)OC)(C2)C13` (some centres undefined), the “activity change, negative = inhibition” value was 12.3% (inactive). With `COCCNC(=O)CN1C2CCC1CC(O)(c1cccnc1)C2` (centres undefined), the “activity change, negative = inhibition” value was 8.33% [at 57.1 µM] (inactive). On the same count and under the same terms, to `COc1ccc2[nH]c3c(c2c1)CCN[C@H]3C` belongs -25.8% (inactive). Still for that read-out and setting: as for `O=C(O)/C=C/c1ccc2c(c1)OCO2`, the figure is 3.16% (inactive); as for `CC(=O)Nc1ccc(C(=O)C(Cc2ccccc2)N(C)C)cc1` (centres undefined), -9.89% (inactive).
